This is an account of results in paper PMC5869772, “Quantitative profiling of BATF family proteins/JUNB/IRF hetero-trimers using Spec-seq”.

Common to all, as to experiment: Spec-seq (EMSA and sequencing of bound and unbound bands); 100 nM BATFx-JUNB, 1 uM dsDNA library, 50 mM K acetate, 20 mM Tris-acetate, 10 mM Mg acetate, 100 ug/ml BSA, pH 7.9, 10% glycerol, 30 min on ice; native 9% PAGE at 4 C; low values mean tight binding
Common to all, as to conditions: protein: recombinant;recombinant; tags: N-terminal mCherry-TEV, cleaved off;C-terminal 6His; copies: 1;1; dsDNA, one strand shown
On the technique in general: In EMSA bound probe runs differently from free probe, usually more slowly.

One assay has as its target T1, BATF;JUNB (human;human, UniProt Q16520;P17275 1-125;148-347, |).
T1 sequence 1: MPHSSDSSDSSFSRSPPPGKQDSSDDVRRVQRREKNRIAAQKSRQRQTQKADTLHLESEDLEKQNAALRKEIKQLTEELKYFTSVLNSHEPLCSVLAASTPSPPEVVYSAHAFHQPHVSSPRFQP
T1 sequence 2: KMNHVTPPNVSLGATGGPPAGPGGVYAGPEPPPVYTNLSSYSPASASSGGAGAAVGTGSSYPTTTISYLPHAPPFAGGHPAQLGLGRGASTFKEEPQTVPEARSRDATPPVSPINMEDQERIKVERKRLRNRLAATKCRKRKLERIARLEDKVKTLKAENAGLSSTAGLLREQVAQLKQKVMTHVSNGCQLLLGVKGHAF
The procedure, abridged:
(§1)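 The protein, at 100 nM, was incubated with 1 μM double-stranded degenerate DNA library for 30 min on ice in NEB Cutsmart buffer with 10% glycerol, then resolved by native 9% PAGE at 4 °C. Excised bound and unbound bands were PCR-barcoded and Illumina-sequenced, and each sequence's relative binding energy in kT is −ln of its bound/unbound read-count ratio.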

The target in another assay is T2, BATF2 (bZIP);JUNB (human;human, UniProt Q8N1L9;P17275 1-142;148-347, |).
T2 sequence 1: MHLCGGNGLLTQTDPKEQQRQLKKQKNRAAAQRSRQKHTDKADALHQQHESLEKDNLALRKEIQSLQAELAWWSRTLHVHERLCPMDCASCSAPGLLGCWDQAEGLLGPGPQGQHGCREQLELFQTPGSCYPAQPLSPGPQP
T2 sequence 2: T1 sequence 2
The procedure, abridged: as §1

In a further assay the target is T3, BATF3;JUNB (human;human, UniProt Q9NR55;P17275 1-127;148-347, |).
T3 sequence 1: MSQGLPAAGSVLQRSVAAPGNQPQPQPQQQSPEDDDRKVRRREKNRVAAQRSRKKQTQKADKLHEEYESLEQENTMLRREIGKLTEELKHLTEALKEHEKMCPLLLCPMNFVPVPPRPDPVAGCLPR
T3 sequence 2: T1 sequence 2
An outline of the steps:
as §1

As for “GATAGTCTCATTTTCACCCCGTGAAATGAGTCATTTGTTCCATTACAGTATCTGT”, the binding signal was -1.06 kT with BATF;JUNB, -0.903 kT in the assay with BATF2 (bZIP);JUNB and -1.42 kT with BATF3;JUNB.

Take “GATAGTCTCATTTTCACCCCGTGAAATAAGTCATTTGTTCCATTACAGTATCTGT”: the values for the binding signal with BATF;JUNB, with BATF2 (bZIP);JUNB and with BATF3;JUNB were -0.248 kT, 0.152 kT and -0.202 kT, respectively.

Turning to “GATAGTCTCATTTTCACCCCGTGAAACAGAGTCATTGTTCCATTACAGTATCTGT”, the binding signal in the assay with BATF;JUNB was -0.149 kT; in the assay with BATF2 (bZIP);JUNB, 0.309 kT; in the assay with BATF3;JUNB, -0.0855 kT.

Take “GATAGTCTCATTTTCACCCCGTGAAATGACTAACTTGTTCCATTACAGTATCTGT”: the binding signal was -0.35 kT with BATF;JUNB, 0.462 kT in the assay with BATF2 (bZIP);JUNB and 0.0773 kT with BATF3;JUNB.

In the case of “GATAGTCTCATTTTCACCCCGTGAAATCGAGTCATTGTTCCATTACAGTATCTGT”, the binding signal was -0.54 kT with BATF;JUNB, 0.0512 kT with BATF2 (bZIP);JUNB and -0.401 kT in the assay with BATF3;JUNB.

In the case of “GATAGTCTCATTTTCACCCCGTGAAATGAGTAATTTGTTCCATTACAGTATCTGT”, the figures for the binding signal with BATF;JUNB, in the assay with BATF2 (bZIP);JUNB and in the assay with BATF3;JUNB were -0.4 kT, 0.147 kT and -0.208 kT, respectively.

In the case of “GATAGTCTCATTTTCACCCCGTGAAATGACTGACTTGTTCCATTACAGTATCTGT”, the figures for the binding signal in the assay with BATF;JUNB, with BATF2 (bZIP);JUNB and with BATF3;JUNB were -0.088 kT, 0.456 kT and 0.305 kT, respectively.

Regarding “GATAGTCTCATTTTCACCCCGTGAAATGACTCAGTTGTTCCATTACAGTATCTGT”, the binding signal with BATF;JUNB is -0.786 kT; in the assay with BATF2 (bZIP);JUNB it was -0.202 kT; with BATF3;JUNB, -0.697 kT.

Consider “GATAGTCTCATTTTCACCCCGTGAAATGACTCATTTGTTCCATTACAGTATCTGT”, for which the figures for the binding signal with BATF;JUNB, with BATF2 (bZIP);JUNB and in the assay with BATF3;JUNB were -0.896 kT, -0.796 kT and -1.24 kT, respectively.

As for “GATAGTCTCATTTTCACCCCGTGAAATGAGTCAGTTGTTCCATTACAGTATCTGT”, the binding signal with BATF;JUNB was -0.773 kT; with BATF2 (bZIP);JUNB, -0.0533 kT; in the assay with BATF3;JUNB it was -0.715 kT.

On to “GATAGTCTCATTTTCACCCCGTGAAATGTCTCATTTGTTCCATTACAGTATCTGT”, for which the binding signal worked out at 0.287 kT in the assay with BATF;JUNB, 0.93 kT in the assay with BATF2 (bZIP);JUNB and 0.725 kT in the assay with BATF3;JUNB.

As for “GATAGTCTCATTTTCACCCCGTGAAATGAGGTCATTGTTCCATTACAGTATCTGT”, the binding signal with BATF;JUNB was -0.348 kT; in the assay with BATF2 (bZIP);JUNB, 0.096 kT; in the assay with BATF3;JUNB, -1.09 kT.

In the case of “GATAGTCTCATTTTCACCCCGTGAAATGACTCGGTTGTTCCATTACAGTATCTGT”, the binding signal in the assay with BATF;JUNB is -0.246 kT; with BATF2 (bZIP);JUNB, 0.589 kT; in the assay with BATF3;JUNB, 0.398 kT.

Consider “GATAGTCTCATTTTCACCCCGTGAAATGACTCACTTGTTCCATTACAGTATCTGT”, for which the results for the binding signal in the assay with BATF;JUNB, with BATF2 (bZIP);JUNB and with BATF3;JUNB were -0.778 kT, -0.378 kT and -0.943 kT, respectively.

Turning to “GATAGTCTCATTTTCACCCCGTGAAATGACTCCATTGTTCCATTACAGTATCTGT”, the values for the binding signal with BATF;JUNB, in the assay with BATF2 (bZIP);JUNB and in the assay with BATF3;JUNB were -0.151 kT, 0.566 kT and 0.168 kT, respectively.

With “GATAGTCTCATTTTCACCCCGTGAAATGAAGTCATTGTTCCATTACAGTATCTGT”, the binding signal with BATF;JUNB was -0.461 kT; with BATF2 (bZIP);JUNB, 0.0362 kT; with BATF3;JUNB, -0.997 kT.

Take “GATAGTCTCATTTTCACCCCGTGAAATGAATCATTTGTTCCATTACAGTATCTGT”: the binding signal with BATF;JUNB is -0.738 kT; with BATF2 (bZIP);JUNB, -0.323 kT; with BATF3;JUNB, -0.732 kT.

Turning to “GATAGTCTCATTTTCACCCCGTGAAAATGCGTCATTGTTCCATTACAGTATCTGT”, the binding signal is -1.01 kT in the assay with BATF;JUNB, -0.552 kT with BATF2 (bZIP);JUNB and -1.11 kT with BATF3;JUNB.

As to “GATAGTCTCATTTTCACCCCGTGAAATGACTGATTTGTTCCATTACAGTATCTGT”, the binding signal was -0.224 kT in the assay with BATF;JUNB, 0.321 kT with BATF2 (bZIP);JUNB and 0.106 kT with BATF3;JUNB.

Take “GATAGTCTCATTTTCACCCCGTGAAAGGAGTCATTTGTTCCATTACAGTATCTGT”: the binding signal in the assay with BATF;JUNB was -0.0687 kT; in the assay with BATF2 (bZIP);JUNB, 0.569 kT; in the assay with BATF3;JUNB, 0.243 kT.

With “GATAGTCTCATTTTCACCCCGTGAAATGACACACTTGTTCCATTACAGTATCTGT”, the binding signal in the assay with BATF;JUNB was -0.0204 kT; with BATF2 (bZIP);JUNB it was 0.55 kT; with BATF3;JUNB, 0.362 kT.

As to “GATAGTCTCATTTTCACCCCGTGAAAGTGGGTCATTGTTCCATTACAGTATCTGT”, the binding signal in the assay with BATF;JUNB is 0.393 kT; with BATF2 (bZIP);JUNB, 0.822 kT; in the assay with BATF3;JUNB, 0.613 kT.

In the case of “GATAGTCTCATTTTCACCCCGTGAAATGACGCCATTGTTCCATTACAGTATCTGT”, the binding signal was -0.429 kT in the assay with BATF;JUNB, 0.257 kT with BATF2 (bZIP);JUNB and -0.802 kT with BATF3;JUNB.

For the sequence “GATAGTCTCATTTTCACCCCGTGAAAGGACTCATTTGTTCCATTACAGTATCTGT”, the binding signal with BATF;JUNB is 0.219 kT; in the assay with BATF2 (bZIP);JUNB, 0.9 kT; in the assay with BATF3;JUNB, 0.665 kT.

For “GATAGTCTCATTTTCACCCCGTGAAATGCCGTCATTGTTCCATTACAGTATCTGT”, the binding signal in the assay with BATF;JUNB was -0.311 kT; with BATF2 (bZIP);JUNB, 0.122 kT; with BATF3;JUNB, -0.649 kT.

“GATAGTCTCATTTTCACCCCGTGAAATGACTCCCTTGTTCCATTACAGTATCTGT”: the binding signal was 0.214 kT with BATF;JUNB, 0.862 kT with BATF2 (bZIP);JUNB and 0.785 kT with BATF3;JUNB.

Regarding “GATAGTCTCATTTTCACCCCGTGAAATGACTCTTTTGTTCCATTACAGTATCTGT”, the binding signal stood at 0.109 kT with BATF;JUNB, 0.673 kT with BATF2 (bZIP);JUNB and 0.524 kT with BATF3;JUNB.

In the case of “GATAGTCTCATTTTCACCCCGTGAAAAAGAGTCATTGTTCCATTACAGTATCTGT”, the binding signal in the assay with BATF;JUNB was -0.185 kT; with BATF2 (bZIP);JUNB, 0.233 kT; with BATF3;JUNB, 0.0775 kT.

On to “GATAGTCTCATTTTCACCCCGTGAAATTTAGTCATTGTTCCATTACAGTATCTGT”, for which the results for the binding signal with BATF;JUNB, with BATF2 (bZIP);JUNB and with BATF3;JUNB were -0.725 kT, -0.038 kT and -0.503 kT, respectively.

As to “GATAGTCTCATTTTCACCCCGTGAAATTACTCATTTGTTCCATTACAGTATCTGT”, the binding signal is -0.755 kT in the assay with BATF;JUNB, -0.323 kT with BATF2 (bZIP);JUNB and -0.827 kT with BATF3;JUNB.

For the sequence “GATAGTCTCATTTTCACCCCGTGAAATGAGACAGTTGTTCCATTACAGTATCTGT”, the values for the binding signal with BATF;JUNB, with BATF2 (bZIP);JUNB and with BATF3;JUNB were 0.654 kT, 1.32 kT and 1.06 kT, respectively.

As to “GATAGTCTCATTTTCACCCCGTGAAATGACCCACTTGTTCCATTACAGTATCTGT”, the values for the binding signal in the assay with BATF;JUNB, in the assay with BATF2 (bZIP);JUNB and with BATF3;JUNB were 0.593 kT, 1.04 kT and 0.927 kT, respectively.

In the case of “GATAGTCTCATTTTCACCCCGTGAAAGTGAGTCATTGTTCCATTACAGTATCTGT”, the binding signal with BATF;JUNB is -1.22 kT; in the assay with BATF2 (bZIP);JUNB, -0.978 kT; with BATF3;JUNB it was -1.65 kT.

Regarding “GATAGTCTCATTTTCACCCCGTGAAATGCCTCATTTGTTCCATTACAGTATCTGT”, the results for the binding signal with BATF;JUNB, in the assay with BATF2 (bZIP);JUNB and with BATF3;JUNB were 0.532 kT, 1.18 kT and 1.01 kT, respectively.
